About 50,000 (12%) of roughly 420,000 compounds were called active. A call without a number means that no potency is given here. Not shown: some 26% with an inconclusive outcome. Calls follow the shape of the dose curve; as a rule, active = well fitted inhibition curve with a large enough effect; inconclusive = small, poorly fitted or top-dose-only effect; inactive = flat fitted curve, though single readings scatter. Only a selection was taken, and actives are over-represented in it overall.
assay: qHTS for Inhibitors of human tyrosyl-DNA phosphodiesterase 1 (TDP1): qHTS in cells in presence of CPT; conditions: chicken DT40 Tdp1-/-;hTDP1 cells + 20 nM CPT, ATP luminescence, 48 h; series mostly up to 46.2 µM; also: nearly all actives have a fitted effect of over 55% in size
Method in brief: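 Chicken DT40 Tdp1-/- cells stably complemented with human TDP1 were seeded at 400 cells/well in medium containing 20 nM camptothecin, exposed to pin-transferred compounds, and grown at 37 °C for at least 48 hr. Viability was read as ATP luminescence.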
Potency is read from the fitted curve at half-maximal effect.

Structure (SMILES)	Potency
CN(CC(=O)Nc1cccc(F)c1)CC(=O)Nc1cccc([N+](=O)[O-])c1	inactive
CC(=O)Nc1ccc(NC(=O)C2CCCN2S(=O)(=O)c2cccc(C(F)(F)F)c2)cc1 (stereo not given)	inactive
COc1ccc(CCNC(=O)CS(=O)(=O)Cc2nc(-c3ccc(C)cc3)oc2C)cc1OC	inactive
Cn1nccc1CNC(=O)c1ccnn1C	inactive
COc1cccc2c(N/N=C/c3ccco3)cc(C)nc12	inactive
COc1ccc(C2(Nc3cccc(F)c3)C(=O)c3ccccc3C2=O)cc1	inactive
CCc1cccc(C)c1NS(=O)(=O)c1c(C)nc2sccn2c1=O	inactive
COc1cccc(CNS(=O)(=O)c2cc3c(cc2C)n(C)c(=O)c(=O)n3C)c1	inactive
C[C@H]1CN([C@@H](C)CO)C(=O)Cc2cc(NS(C)(=O)=O)ccc2O[C@@H]1CN(C)CC1CC1	inactive
CCOc1cc2c(Cl)ncnc2c(OCC)c1OCC	inactive
CCCn1c(C(O)c2cc(OC)ccc2OC)nc2ccccc21 (stereo not given)	inactive
C[C@H](NC(=O)c1nc[nH]c1C(=O)NCC(=O)OC(C)(C)C)c1ccccc1	inactive
COc1ccc(CCNS(=O)(=O)c2cc3c(cc2C)NC(=O)CO3)cc1OC	inactive
CCNS(=O)(=O)c1ccc(CCC(=O)N2CCN(c3cc(Cl)ccc3C)CC2)cc1	13 µM (active)
Nc1ccc2c(c1)C(=Cc1cccnc1)c1ccccc1-2	inactive
CCOCCc1nn2c(=O)cc(CSCC(=O)Nc3cccc(C)c3C)nc2s1	inactive
CC(=O)Nc1ccc(S(=O)(=O)NCC2CCC(C(=O)NCCc3ccccc3)CC2)cc1 (stereo not given)	inactive
Cc1ccsc1-c1cc(C(=O)O)c2c(ccc3ccccc32)n1	inactive
Cc1cc(C(=O)Nc2c(C)nn(Cc3ccccc3)c2C)on1	inactive
Cc1n[nH]c(=O)n1-c1ccc(C(C)C)cc1	inactive
O=C(Nc1nc(-c2ccc3c(c2)OCO3)cs1)c1ccncc1	14.6 µM (active)
Cc1ccc2nc(/C(C#N)=C/c3ccc(-c4ccc(C(=O)OC(C)C)cc4)o3)[nH]c2c1	7.31 µM (active)

Structure (SMILES)	Potency
O=C(O)c1cc([N+](=O)[O-])c(Nc2cccc3ccccc23)c([N+](=O)[O-])c1	inactive
Cc1ccc(/C=C2\CCn3c2nc2cc(C(=O)O)ccc2c3=O)c(C)c1	inactive
C=CCC1(C(=O)N(C)Cc2ccccc2)CCN(C(=O)OC(C)(C)C)CC1	14.6 µM (active)
Cc1c(Cl)cccc1NC(=O)NCCCN1CCCC1=O	inactive
CC(=O)CSc1nc(CCc2ccccc2)c(C#N)c(=O)[nH]1	inactive
O=C(CCNS(=O)(=O)c1ccc(Br)cc1)NCC1CCCO1 (stereo not given)	inactive
Cc1cc2cc3c(N)[nH]nc3nc2cc1C	inactive
CC(=O)C(CC(=O)N1CCCC1)C(=O)Nc1ccc(Cl)cc1 (stereo not given)	inactive
NC(=O)CSc1nnc(NC(=O)c2ccc(Br)o2)s1	inactive
Cc1ccccc1OCc1nc2c3cnn(-c4ccccc4F)c3ncn2n1	inactive
O=S(=O)(c1cccc(-c2cn3ccccc3n2)c1)N1CCCC1	inactive
O=C1NC(c2ccccc2)CCC1(Cl)Cl (stereo not given)	inactive
CC(C)(C)c1nnc(NC(=O)C2c3ccccc3Oc3ccccc32)s1	23.1 µM (active)
Cc1ccc(Cn2c(C)c(C(=O)NCc3ccccc3C(F)(F)F)sc2=O)cc1	inactive
COc1ccc(CCNC(=O)C(=O)NCC2OCCN2S(=O)(=O)c2ccc(OC)c(C)c2)cc1 (stereo not given)	18.4 µM (active)
CC1(C)[C@@H]2CC[C@@]1(C)[C@H](OC(=O)CSC#N)C2	inactive
CC(C)(C)CC(C)(C)NCC(O)COCCOc1ccc(Br)cc1 (stereo not given)	5.17 µM (active)
O=C1CSC(c2ccc(Cl)cc2)N1 (stereo not given)	inactive
O=c1oc2ccccc2cc1-c1csc(Nc2ccc(O)cc2)n1	9.2 µM (active)
COc1ccc2c(CC(=O)OCC(=O)NC(N)=O)coc2c1	inactive
Cc1ccc(S(=O)(=O)N2[C@@H](c3cccc4ccccc34)C(C(=O)O)=C[C@H]2C(C)(C)C)cc1	inactive
CCCN(CCC)S(=O)(=O)c1cc2c(cc1Br)CCN2C(=O)CC	8.2 µM (active)

Structure (SMILES)	Potency
O=C1N[C@H](Cc2c[nH]c3ccccc23)COC(=O)[C@H](Cc2ccc(F)cc2)C/C=C\C[C@H]1CC(=O)N(CCO)Cc1ccccc1	23.1 µM (active)
CCOC(=O)c1c(NC(=O)CCl)sc(C(=O)N(CC)CC)c1C	13 µM (active)
Cc1c(NC(=O)c2cccnc2)c(=O)n(-c2ccccc2)n1C	inactive
CCC1CCC/C1=N\NC(=O)c1ccc(Cl)cc1 (stereo not given)	inactive
CCC(C)c1ccccc1N1CC(C(=O)N2CCN(S(=O)(=O)c3ccc(F)cc3)CC2)CC1=O (stereo not given)	inactive
O=C(Nc1ccccc1N1CCOCC1)c1ccc(OCc2cscn2)cc1	inactive
NC(N)=Nc1nc(-c2ccccc2)c2cc(Cl)ccc2n1	16.4 µM (active)
Cn1cnnc1Sc1ccc(S(C)(=O)=O)cc1[N+](=O)[O-]	inactive
COc1ccc(CNC(=O)c2cc3c(=O)[nH]c4ccc(C)cc4c3s2)c(OC)c1	16.4 µM (active)
COc1ccccc1N(CC(=O)NC1CCCC1)C(=O)C1(C)CC(=O)N=C2C=CC(C)=CN21 (stereo not given)	inactive
CCCCC(=O)NCc1ccc(F)cc1	inactive
CCN(CC(=O)Nc1cc(Cl)ccc1C)C(=O)Cn1c(=O)cnc2ccccc21	inactive
COc1ccc(CCc2nc(-c3cccs3)no2)cc1	inactive
CCCNC(=S)N1CCC(NC(=O)C23CC4CC(CC(C4)C2)C3)CC1	inactive
O=C1c2cccc3cccc(c23)C(=O)N1c1cccc(O)c1	inactive
COC(=O)Cc1cnc(NC(=O)CSc2nc(C(C)C)cc(=O)[nH]2)s1	inactive
COc1ccc(N(CC(=O)Nc2cccc3ccccc23)S(C)(=O)=O)c(OC)c1	inactive
CCn1c(C)cc(=O)cc1-c1ccc(Cl)cc1	inactive
COc1ccccc1N1CC(C(=O)NCCN2C(=O)S/C(=C\c3cccnc3)C2=O)CC1=O (stereo not given)	inactive
CCc1nnc(NC(=O)c2ccco2)s1	inactive
CCC(C)C(=O)Nc1cc([N+](=O)[O-])ccc1Cl (stereo not given)	inactive

Source: PubChem BioAssay AID686979 (National Center for Advancing Translational Sciences (NCATS), 2013)
